From PubChem BioAssay (NCATS)
Inconclusive results are not listed. Activity calls are given as the source filed them. Calls follow the shape of the dose curve; as a rule, active = well fitted cell-killing curve with a large enough effect; inconclusive = small, poorly fitted or top-dose-only effect, or effect the other way; inactive = no such curve, though single readings can be large or run the other way.

assay: Quantitative High-Throughput drug screen in 47 multiple myeloma cell lines against the NCATS MIPE library collection: L363_DSMZ cell viability assay (AID 1918984); conditions: L363 myeloma viability, CellTiter-Glo ATP luminescence, 48 h; series mostly up to 45.8 µM; viability (% of control): at the top concentration; also: nearly all actives have a fitted effect of over 40% in size
Excerpt: PI: Beverly A. Mock Ph.D.
Laboratory of Cancer Biology and Genetics,
Center for Cancer Research, National Cancer Institute,
National Institute of Health, Bethesda, Maryland
Drug resistance and disease progression are common in multiple myeloma (MM) patients, underscoring the need for new therapeutic combinations. […] We hypothesized that effective combinations would reduce MYC expression and enhance p16 activity. […] These preclinical data identify potentially useful drug combinations for evaluation in drug-resistant MM and reveal potential mechanisms of combined drug sensitivity.
Described herein is the primary MIPE qHTS used to cherrypick compounds. Validated compounds were then further tested for potential synergistic activiy.
[1] Peat TJ, Gaikwad SM, Dubois W, Gyabaah-Kessie N, Zhang S, Gorjifard S, Phyo Z, Andres M, Hughitt VK, Simpson RM, Miller MA, Girvin AT, Taylor A, Williams D, D'Antonio N, Zhang Y, Rajagopalan A, Flietner E, Wilson K, Zhang X, Shinn P, Klumpp-Thomas C, McKnight C, Itkin Z, Chen L, Kazandijian D, Zhang J, Michalowski AM, Simmons JK, Keats J, Thomas CJ, Mock BA. Drug combinations identified by high-throughput screening promote cell cycle transition and upregulate Smad pathways in myeloma. Cancer Lett. 2023 Aug 1;568:216284. doi: 10.1016/j.canlet.2023.216284. Epub 2023 Jun 24. PMID: 37356470; PMCID: PMC10408729.
SEQUENCE No. (e.g., 1, 2, 3, etc.); […] (e.g., Cells, Incubation, Reagent, etc.); VALUE and DESCRIPTION.
1; Cells; 5 uL; white, solid bottom 1536-well Greiner assay plate.
2; Compounds; 23 nL; Kalypsis pin tool (Wako USA) equipped with a 1536-well pin head to transfer to the assay plates.
3; Incubation; 48 hours; 37C incubation.
4; Reagent;5uL; CellTiter Glo (Promega).
5; Detector; 425V; Luminescence; Viewlux PerkinElmer.
NOTES (numbers refer to Sequence numbers above)
1. The cell-based screening methods employed in this study were like those previously published. Briefly, the corresponding myeloma cell lines were screened in 1,536-well plates with 500 cells, 5-uL per well for inhibition of cell viability (assessed by measuring ATP levels with CellTiterGlo).
2. NCATS MIPE 4.0 library of approved and investigational drugs were added using the Kalypsis pin tool. Wells treated with DMSO only for 100% viability and media only for 0% viability were used as controls.
3. The assay plates were covered and incubated for 48 hours in a 37C, 5% CO2 incubator with controlled humidity.
4. After 48 hours, CellTilter-GloTM luminescent substrate mix (Promega) reagent was added to the assay plate and plates we incubated for 5 min at room temperature.
5. Signal was measured as median relative luminescence units on a ViewLux (PerkinElmer) multiplate reader.
[1] Heske CM, Davis MI, Baumgart JT, Wilson K, Gormally MV, Chen L, Zhang X, Ceribelli M, Duveau DY, Guha R, Ferrer M, Arnaldez FI, Ji J, Tran HL, Zhang Y, Mendoza A, Helman LJ, Thomas CJ. Matrix Screen Identifies Synergistic Combination of PARP Inhibitors and Nicotinamide Phosphoribosyltransferase (NAMPT) Inhibitors in Ewing Sarcoma. Clin Cancer Res. 2017 Dec 1;23(23):7301-7311. doi: 10.1158/1078-0432.CCR-17-1121. Epub 2017 Sep 12. PMID: 28899971; PMCID: PMC6636827.
Potency is read from the fitted curve at half-maximal effect.

Structure (SMILES) | Potency | viability (% of control)
CC(NCc1ccc2c(c1)nc(NC(=O)c1ccc(-c3cn[nH]c3)s1)n2CC(C)(C)O)C(C)(C)C (stereo not given) | 105 nM (active) | 
C=CC(=O)Nc1cccc(Oc2nc(Nc3ccc(N4CCN(C)CC4)cc3)ncc2Cl)c1 | 5260 nM (active) | 
CC(=O)OCC(=O)[C@@]1(O)[C@H](C)C[C@H]2[C@@H]3C=C(C)C4=Cc5c(cnn5-c5ccccc5)C[C@]4(C)[C@@H]3[C@@H](O)C[C@@]21C | 46.9 nM (active) | 
COc1cc2c(Nc3ccc(NC(=O)c4ccccc4)cc3)ncnc2cc1OCCCN1CCOCC1 |  | 97.8% (inactive)
CCn1cc(-c2ccnc3[nH]c(-c4cccc(CN(C)C)c4)cc23)c(-c2ccc(NC(=O)N(C)C)cc2)n1 | 2090 nM (active) | 
CC(C)(O)CCc1ccc(OCc2cc(-c3cccc(OC(F)F)c3)c3ncccc3c2)cc1 |  | 114% (inactive)
COc1cc(C(=O)N2CCC(N3CCN(C)CC3)CC2)ccc1Nc1ncc2c(n1)N(C)c1ccccc1C(=O)N2C | 4690 nM (active) | 
CC(=O)Nc1nc(C)c(-c2ccc(Cl)c(S(=O)(=O)NCCO)c2)s1 | 1180 nM (active) | 
O=c1[nH]nc(Sc2ncc([N+](=O)[O-])s2)n1-c1ccc2c(c1)OCCO2 | 3720 nM (active) | 
c1ccc2c(CCNc3ccc(Nc4ccncc4)cc3)c[nH]c2c1 | 4690 nM (active) | 
CC(C)(C)c1cnc(CSc2cnc(NC(=O)C3CCNCC3)s2)o1 | 166 nM (active) | 
Nc1cccc(-c2cc3c(Oc4cccc(O)c4)ncnc3[nH]2)c1 |  | 125% (inactive)
Cn1cc(-c2ccncc2)c(-c2ccc(OCc3ccc4ccccc4n3)cc2)n1 | 2640 nM (active) | 
Cc1cc(Nc2ncnc3ccc(-c4ccc(CNCCS(C)(=O)=O)o4)cc23)ccc1Oc1ccn2ncnc2c1 | 372 nM (active) | 
CC1(O)CC(c2nc(-c3ccc4ccc(-c5ccccc5)nc4c3)c3c(N)nccn23)C1 (stereo not given) | 662 nM (active) | 
O=C(O)CO.[NH2-].[NH2-].[Pt+2] |  | 108% (inactive)
C[C@]12CC[C@H](O)CC1=CCC1C2CC[C@]2(C)C(n3cnc4ccccc43)=CCC12 (stereo not given in full) |  | 107% (inactive)
C[C@@H]1COC(Nc2ccc3ncnc(Nc4ccc(OCc5nccs5)c(Cl)c4)c3c2)=N1 | 9350 nM (active) | 
CC(C)c1cnn2c(NCc3ccccc3)cc(N[C@@H](CO)[C@H](O)CO)nc12 | 148 nM (active) | 
O=c1[nH]c(=O)n(C2CCCO2)cc1F (stereo not given) |  | 101% [at 92.2 µM] (inactive)

Structure (SMILES) | Potency | viability (% of control)
c1cc(-c2cnn3cc(-c4ccc(OCCN5CCCCC5)cc4)cnc23)ccn1 |  | 102% (inactive)
CC(C)c1noc(N2CCC(COc3ccc(-c4ccc(S(C)(=O)=O)cc4)nc3)CC2)n1 |  | 109% (inactive)
CN1CCN(c2ccc3nc(-c4c(N)c5c(F)cccc5[nH]c4=O)[nH]c3c2)CC1 | 2960 nM (active) | 
COc1ccc(C(=O)CC2(O)C(=O)Nc3c(Cl)ccc(Cl)c32)cc1 (stereo not given) | 1660 nM (active) | 
O=C(Cc1ccc(-c2ccc(OCCN3CCOCC3)cc2)cn1)NCc1ccccc1 | 14.8 nM (active) | 
Cn1c2ccccc2c2c3c(c4c5ccccc5n(CCC#N)c4c21)CNC3=O | 209 nM (active) | 
CNC(=O)c1ccccc1Nc1nc(Nc2ccc(N3CCOCC3)cc2OC)ncc1Cl | 132 nM (active) | 
OCCCNc1cc(-c2ccnc(Nc3cccc(Cl)c3)n2)ccn1 | 33.2 nM (active) | 
Nc1ccccc1NC(=O)c1ccc(CNC(=O)OCc2cccnc2)cc1 | 418 nM (active) | 
CN(c1ncccc1CNc1nc(Nc2ccc3c(c2)CC(=O)N3)ncc1C(F)(F)F)S(C)(=O)=O | 2640 nM (active) | 
Cc1cc(N2CCOCC2)cc2[nH]c(-c3c(NC[C@@H](O)c4cccc(Cl)c4)cc[nH]c3=O)nc12 | 148 nM (active) | 
CC(=O)OCCN1C(=O)c2c(C)nc3ccc(S(=O)(=O)N4CCOCC4)cc3c2C1=O |  | 113% (inactive)
NC1(Cc2ccc(Cl)cc2)CCN(c2ncnc3[nH]ccc23)CC1 | 1870 nM (active) | 
CCS(=O)(=O)c1cccc(-c2cc(C(=O)NC3CCN(C)CC3)c(C)c3[nH]c4ncc(C)cc4c23)c1 | 1480 nM (active) | 
N#Cc1c(O)c2c(-c3ccc(-c4ccccc4O)cc3)csc2[nH]c1=O |  | 119% (inactive)
c1nc2nc(Nc3ccc(N4CCOCC4)cc3)nc(NC3CCCCC3)c2[nH]1 | 5260 nM (active) | 
OCc1ccc(-c2ccc(-c3ccc(CO)s3)o2)s1 |  | 109% (inactive)
Cc1ccc(C(=O)Nc2cccc(C(F)(F)F)c2)cc1-c1ccc2nc(NCCN3CCOCC3)ncc2c1 | 1050 nM (active) | 
COc1ccc(OC)c(-c2nnc3ccc(-c4ccc(OC)c(O[C@@H]5CCOC5)c4)nn23)c1 | 10500 nM (active) | 
O=C(CCCCCCNC(=O)c1cnc(N(c2ccccc2)c2ccccc2)nc1)NO | 4690 nM (active) | 
